Measurements taken from the supplement of paper PMC4840960.
Counter-ions that a name gives are not always drawn. ± gives the standard deviation of the averaged measurements.

Legend:
[1] = tested on: E18 rat cortical neuron-glia co-culture; test: fiber score / MBP score (myelination specific beyond OL differentiation) (ratio); higher = more myelination-specific MBP alignment; conditions: treatment time: 8 days (DIV5-DIV13)
Method in brief: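 The measure is the ratio of fiber score to MBP score, where fiber score is continuous MBP fiber length per Olig2+ nucleus and MBP score is thresholded MBP area × intensity per Olig2+ nucleus. Primary E18 rat cortical co-cultures received library compounds at 1 or 5 µM in myelination medium from DIV5 to DIV13, then were fixed in 4 % paraformaldehyde and stained for MBP, Olig2 and DAPI before analysis of four 10X fields per well in duplicate wells.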

[2] = tested on: E18 rat cortical neuron-glia co-culture; test: myelination (MBP fiber length per Olig2+ nucleus), % of 1 µM DAPT response (DMSO = 0) (% of DAPT); higher = more myelination, active = 50 or more; conditions: treatment time: 8 days (DIV5-DIV13)
Method in brief: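 The myelination value was the continuous straight MBP fiber length per Olig2+ nucleus, scaled between 0.1 % DMSO (0) and a 1 µM positive control (100). It was measured in primary E18 rat cortical co-cultures treated with library compounds at 1 or 5 µM in myelination medium from DIV5 through DIV13. Cells were fixed in 4 % paraformaldehyde and stained for MBP, Olig2 and DAPI, and four 10X fields per well were imaged in duplicate wells.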

Compound	fiber score / MBP score ([1]; 1 µM)	fiber score / MBP score ([1]; 5 µM)	myelination ([2]; 1 µM)	myelination ([2]; 5 µM)
CCCN1C[C@H](CSC)C[C@@H]2c3cccc4[nH]cc(c34)C[C@H]21 [Pergolide]	0.689	0.278	-19.3 (inactive)	-24.9 (inactive)
CN(C)C(=O)Oc1ccc[n+](C)c1 [Pyridostigmine Bromide]	0.691	0.895	-14.3 (inactive)	-8.88 (inactive)
COc1ccc(C(CN(C)C)C2(O)CCCCC2)cc1 (stereo not drawn) [Venlafaxine]	0.576	1.02	-11.7 (inactive)	-3.31 (inactive)
CNCC(O)c1ccc(O)cc1 (stereo not drawn) [Synephrine]	0.822	0.702	-6.47 (inactive)	-10.5 (inactive)
c1ccc2c3c([nH]c2c1)CNCC3 [Tryptoline]	0.757	0.905	-12 (inactive)	-4.44 (inactive)
CN1CC[C@@H](c2ccc(F)cc2)[C@H](COc2ccc3c(c2)OCO3)C1 [N-Methylparoxetine]	0.423	0.379	-58.7 (inactive)	-60.5 (inactive)
C[C@]12CC[C@H](O)CC1=CC[C@@H]1[C@@H]2CC[C@]2(C)C(=O)CC[C@@H]12 [Dehydroepiandrosterone]	1.25	0.965	18.9 (inactive)	-6.07 (inactive)
O=C(O)CCCc1ccc(N(CCCl)CCCl)cc1 [Chlorambucil]	0.893	0.615	-6.49 (inactive)	-17 (inactive)
CN1[C@@H]2C[C@@H](OC(=O)[C@H](CO)c3ccccc3)C[C@H]1[C@@H]1O[C@@H]12 [Scopolamine hydrobromide]	0.649	0.821	-49.5 (inactive)	-31.2 (inactive)
C=C1C[C@@H]2[C@H](CC[C@]3(C)C(=O)CC[C@@H]23)[C@@]2(C)C=CC(=O)C=C12 [Exemestane]	0.805	0.86	-11.3 (inactive)	-11.8 (inactive)
COC(=O)N1CCN(C(=O)Cc2ccc(Cl)c(Cl)c2)C(CN2CCCC2)C1 (stereo not drawn)	0.594	0.389	-13 (inactive)	-22.4 (inactive)
COc1ccc2[nH]cc(C3=CCNCC3)c2c1	0.706	0.448	-14.7 (inactive)	-24.2 (inactive)
CCOC(=O)C1(c2ccccc2)CCN(CCC(C#N)(c2ccccc2)c2ccccc2)CC1 [Diphenoxylate]	0.738	0.867	-12.3 (inactive)	11.5 (inactive)
O=P1(N(CCCl)CCCl)NCCCO1 (stereo not drawn) [Cyclophosphamide]	0.725	0.547	-41 (inactive)	-54.7 (inactive)
CC(=O)O[C@H]1C[C@@H]2CC[C@@H]3[C@H](CC[C@@]4(C)[C@H]3C[C@H]([N+]3(C)CCCCC3)[C@@H]4OC(C)=O)[C@@]2(C)C[C@@H]1[N+]1(C)CCCCC1 [Pancuronium]	0.692	1.04	-11 (inactive)	2.32 (inactive)
c1ccc2c(c1)Nc1ccccc1S2 [Phenothiazine]	0.706	0.89	-16.1 (inactive)	-5.33 (inactive)
O=C1CC[C@@]2(O)[C@H]3Cc4ccc(O)c5c4[C@@]2(CCN3CC2CC2)[C@H]1O5 [Naltrexone]	1.3	0.956	14.8 (inactive)	1.8 (inactive)
CN1C(=O)CN=C(c2ccccc2)c2cc([N+](=O)[O-])ccc21 [Nimetazepam]	0.743	0.878	-11 (inactive)	-8.49 (inactive)
CCOC(=O)c1cncn1[C@H](C)c1ccccc1 [Etomidate]	0.772 ± 0.06	0.987 ± 0.1	-14.6 (inactive)	6.64 (inactive)
CN1CCN(C(=O)O[C@H]2c3nccnc3C(=O)N2c2ccc(Cl)cn2)CC1 [Eszopiclone]	0.461	0.876	-5.43 (inactive)	15.5 (inactive)
c1ccc(Cn2ccnc2)cc1 [1-Benzylimidazole]	0.664	0.942	-11.8 (inactive)	-0.886 (inactive)
CN1[C@@H]2CC[C@H]1C[C@@H](OC(=O)[C@H](CO)c1ccccc1)C2 [Hyoscyamine]	0.631	0.692	-15.1 (inactive)	-12.5 (inactive)
FC(F)(F)c1cccc(N2CCNCC2)c1 [1-(3-trifluoromethylphenyl)piperazine hydrochloride (TFMPP)]	0.633	0.613	-32.2 (inactive)	-32.7 (inactive)
O=C(O)C(Cl)Cl [Dichloroacetic Acid]	0.765	0.882	-10.2 (inactive)	-7.43 (inactive)
CCN(CC)CCOC(=O)C(O)(c1ccccc1)c1ccccc1 [Benactyzine]	1.18	1.2	1.93 (inactive)	0.796 (inactive)
C[C@]12CC[C@H](O)CC1=CC[C@@H]1[C@@H]2CC[C@@]2(C)[C@H]1CC[C@]2(C)O [Methandriol]	0.712	0.961	-15.9 (inactive)	-4.34 (inactive)

Compound	fiber score / MBP score ([1]; 1 µM)	fiber score / MBP score ([1]; 5 µM)	myelination ([2]; 1 µM)	myelination ([2]; 5 µM)
C#CCN(C)[C@H](C)Cc1ccccc1 [Selegiline]	0.779 ± 0.13	1.02 ± 0.14	-16 (inactive)	-0.224 (inactive)
NC(=O)OCCCc1ccccc1 [Phenprobamate]	0.695	0.885	-14.2 (inactive)	-11.4 (inactive)
NC1=NC(=O)C(c2ccccc2)O1 (stereo not drawn) [Pemoline]	0.628	0.845	-21.3 (inactive)	-11.3 (inactive)
C[C@]12CCC(=O)C=C1CC[C@@H]1[C@@H]2CC[C@@]2(C)[C@H]1CC[C@]2(C)O [Methyltestosterone]	0.609	0.755	-24.8 (inactive)	-17.2 (inactive)
Cc1nnc2n1-c1ccc(Cl)cc1C(c1ccccc1)=NC2 [Alprazolam]	0.628	0.823	-26.1 (inactive)	-17.4 (inactive)
Cc1ncc2n1-c1ccc(Cl)cc1C(c1ccccc1F)=NC2 [Midazolam]	0.908	1.88	-0.202 (inactive)	31.1 (inactive)
C[C@H]1CCC[C@H](O)CCCCCc2cc(O)cc(O)c2C(=O)O1 [Zeranol]	0.788	0.876	-13.7 (inactive)	-5.48 (inactive)
CCN(C(C)=O)c1cccc(-c2ccnc3c(C#N)cnn23)c1 [Zaleplon]	0.794	1.2	-13.6 (inactive)	16 (inactive)
CN1C(=O)CN=C(c2ccccc2)c2cc(Cl)ccc21 [Diazepam]	0.832	0.879	-8.32 (inactive)	-9.05 (inactive)
Oc1cc2c(cc1O)[C@H]1c3ccccc3CN[C@@H]1CC2 (racemic) [Dihydrexidine]	1.05	3.38	-4.93 (inactive)	-20.9 (inactive)
CC[C@@H]1C=CC=CC[C@H](C)[C@@H](O)[C@@H](C)C(=O)[C@H](C)[C@@H](O)[C@H](C)C(=O)[C@H](C)[C@@H](O)[C@H](C)C=CC(=O)O[C@H]2[C@@H](C)[C@@H](CC1)O[C@@]1(CC[C@@H](C)[C@@H](C[C@H](C)O)O1)[C@@H]2C [Oligomycin C]	0.799	1.11	-6.58 (inactive)	47.7 (inactive)
CC(C)c1cccc(C(C)C)c1O [Propofol]	0.782	0.895	-3.16 (inactive)	-2.27 (inactive)
COc1cccc(C2(O)CCCCC2CN(C)C)c1 (stereo not drawn) [Tramadol]	0.793	0.749	-12.4 (inactive)	-7.33 (inactive)
Oc1ccc2c3c1O[C@H]1[C@@H](O)CC[C@@]4(O)[C@@H](C2)N(CC2CCC2)CC[C@]314 [Nalbufina]	0.796	0.955	-19 (inactive)	-7.9 (inactive)
C[N+]1(CCC(C(N)=O)(c2ccccc2)c2ccccc2)CCCCC1 [Fenpiverinium]	1.01	1.19	4.83 (inactive)	191
CN1C(=O)COc2c(C(=O)NC3CN4CCC3CC4)cc(Cl)cc21 (stereo not drawn) [Azasetron]	0.754	0.901	-6.5 (inactive)	2.28 (inactive)
CC(C)(O)[C@@H]1[C@H]2OC(=O)[C@@H]1[C@]1(O)C[C@H]3O[C@]34C(=O)O[C@H]2[C@]14C [Picrotin]	0.632	0.797	-12.7 (inactive)	-5.47 (inactive)
CN1CC[C@]2(c3cccc(O)c3)Cc3nc4ccccc4cc3C[C@H]2C1	0.572	0.822	-18.1 (inactive)	2.91 (inactive)
COc1cc(N)c(Cl)cc1C(=O)NC1CN2CCC1CC2 (stereo not drawn) [Zacopride]	0.703	0.884	-11.9 (inactive)	-0.361 (inactive)
CC(C)N(CCC(C(N)=O)(c1ccccc1)c1ccccn1)C(C)C (stereo not drawn) [Disopyramide]	0.453	0.371	-13.9 (inactive)	-13.6 (inactive)
CC(O)(CS(=O)(=O)c1ccc(F)cc1)C(=O)Nc1ccc(C#N)c(C(F)(F)F)c1 (stereo not drawn) [Bicalutamide]	0.676	0.996	-28 (inactive)	-2.06 (inactive)
CCC(C(N)=O)N1CCCC1=O (stereo not drawn) [Etiracetam]	0.904	0.739	-28.6 (inactive)	-27.5 (inactive)
COc1cc([C@@H]2c3cc4c(cc3[C@H](O)[C@H]3COC(=O)[C@H]23)OCO4)cc(OC)c1OC [Podophyllotoxin]	0.393	0.31	-13.9 (inactive)	-15.8 (inactive)
O=C1CN=C(c2ccccc2)c2cc([N+](=O)[O-])ccc2N1 [Nitrazepam]	0.887	0.996	-6.44 (inactive)	0.525 (inactive)
CCCCC/C=C\C/C=C\C/C=C\C/C=C\CCCC(=O)Nc1ccc(O)cc1	0.943	0.96	-0.524 (inactive)	-30.5 (inactive)
C[C@]12CC[C@H]3[C@@H](CCC4=CC(=O)CC[C@@H]43)[C@@H]1CC[C@@H]2O [Nandrolone]	0.984	0.883	-3.41 (inactive)	-16.8 (inactive)
